Screening results as filed in PubChem BioAssay.
PLK1 PBD inh – blocks phosphopeptide binding to human PLK1 polo-box domain; P53350; Plk1 PBD binding of FITC phosphopeptide, fluorescence polarization; 360,000 tested, 2.8% active; Potency, µM, for inactives: max response, negative = inhibition, actives largely listed as inhibitors; also: potency is read from the fitted curve at half-maximal effect; series mostly up to about 57 µM; % is scaled to controls: 0 for no effect and ±100 for the full control effect; nearly all actives have a fitted effect of over 65% in size
KCNH2 3.1 inh – inhibitors of human KCNH2 3.1 potassium channel isoform | 340,000 tested, 0.95% active | U2OS KCNH2 3.1, thallium flux FluxOr; hits give low values | activity change, % (tested at about 1.8 µM) | AID 720553;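 active = maximum activity change below -70%; inconclusive = maximum activity change from -70% to -50%; inactive = maximum activity change above -50%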;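 also: thallium influx rate constant from kinetic fluorescence after stimulation buffer; % is scaled to controls: 0 for no effect and ±100 for the full control effect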
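Measured as rate of thallium-driven FluxOr signal in transduced U2OS cells carrying the 3.1 channel, read kinetically for 2 min upon stimulation; values are rate constants scaled to DMSO control wells.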
VDR inhibitor – blocks the human vitamin D receptor | P11473 | VDR-SRC2-3 peptide fluorescence polarization, 2 h | Potency, µM, without a hit: max response, negative = inhibition, hits mostly inhibitors | 400,000 tested, 0.93% active | AID 504847; also: potency is read from the fitted curve at half-maximal effect; % is scaled to controls: 0 for no effect and ±100 for the full control effect
Target sequence (P11473 whole entry, looked up): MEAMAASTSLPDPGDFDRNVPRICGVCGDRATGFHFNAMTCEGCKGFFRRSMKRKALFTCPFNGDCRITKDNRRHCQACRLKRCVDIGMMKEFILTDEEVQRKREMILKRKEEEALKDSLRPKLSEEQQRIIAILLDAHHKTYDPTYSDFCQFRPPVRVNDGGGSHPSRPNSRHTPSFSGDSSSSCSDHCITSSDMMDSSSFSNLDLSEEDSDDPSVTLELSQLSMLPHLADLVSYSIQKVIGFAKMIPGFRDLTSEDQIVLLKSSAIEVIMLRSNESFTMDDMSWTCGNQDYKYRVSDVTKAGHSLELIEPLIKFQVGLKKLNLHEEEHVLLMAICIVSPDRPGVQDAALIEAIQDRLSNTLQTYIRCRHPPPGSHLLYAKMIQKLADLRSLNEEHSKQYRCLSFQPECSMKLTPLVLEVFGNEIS
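Signal is fluorescence polarization, reporting how far test compounds block the interaction of VDR with the SRC2-3 coregulator peptide after a 2 h room-temperature incubation.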
CBFb-RUNX1 inh – blocks binding between human CBF-beta and RUNX1; Q01196+Q13951; AlphaScreen CBFb-His/RUNX1-biotin binding, biochemical; Potency, µM (doses to about 59.8 µM), inactives show at the top dose activity, negative = inhibition, usual class: inhibitors; 230,000 tested, under 10 active; also: % of control where 0% means no effect
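His-tagged CBF-beta and biotinylated RUNX1 (30 nM each) were premixed 20 min at room temperature, exposed to compound for 15 min, then given nickel-chelate and streptavidin AlphaScreen beads (50 ng each). After 90 min, AlphaScreen signal was read.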
MBNL1-CUG inh – inhibitors of human MBNL1 binding to CUG repeat RNA. Q9NR56. TR-FRET MBNL1-His/biotin-(CUG)12 binding, 665/545 ratio. Potency, µM (top dose mostly 57.5 µM), for the others: top-dose activity change, negative = inhibition, most hits filed as inhibitors. 280,000 tested, 0.036% active. AID 2675; active = well fitted inhibition curve with a large enough effect in the signal ratio, with a control signal flat, not every such curve was filed as active; inconclusive = small, poorly fitted or top-dose-only effect, or effect the other way, or a change in a side signal; inactive = no such curve, though single readings can be large or run the other way; the % refers to the signal ratio; also: potency is read from the fitted curve at half-maximal effect; % is scaled to controls: 0 for no effect and ±100 for the full control effect
Target sequence (Q9NR56 whole entry, looked up): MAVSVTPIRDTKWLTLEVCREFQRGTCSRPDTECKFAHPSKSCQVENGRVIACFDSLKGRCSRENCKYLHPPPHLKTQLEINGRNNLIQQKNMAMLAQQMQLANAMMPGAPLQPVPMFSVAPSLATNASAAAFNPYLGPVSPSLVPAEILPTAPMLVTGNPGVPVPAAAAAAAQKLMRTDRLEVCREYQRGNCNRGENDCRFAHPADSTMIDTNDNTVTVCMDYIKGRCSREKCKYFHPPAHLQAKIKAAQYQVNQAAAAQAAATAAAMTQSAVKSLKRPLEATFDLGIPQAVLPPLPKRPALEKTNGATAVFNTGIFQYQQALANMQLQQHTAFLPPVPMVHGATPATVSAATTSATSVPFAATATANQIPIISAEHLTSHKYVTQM
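Compound titration spanned 92 nM–58 uM against the MBNL1-His/biotin-(CUG)12 complex. After 60 min at room temperature with 5 nM streptavidin-XL665 and 0.055 ng/ul terbium anti-His, ratiometric 665/545 nm emission (Ex 340 nm) normalized to controls.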
KCNH2 WT inh – KCNH2 (human, wildtype) channel inhibition; activity change, % at 1.84 µM; Q12809; 340,000 tested, 0.37% active; U2OS, BacMam KCNH2, thallium flux FluxOr; hits give low values;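 active = maximum activity change below -70%; inconclusive = maximum activity change between -70% and -50%; inactive = maximum activity change above -50%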; also: % is scaled to controls: 0 for no effect and ±100 for the full control effect
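U2OS cells transduced with wild-type KCNH2 virus are loaded with FluxOr dye for 45 min, and thallium flux is measured in kinetic reads before and after stimulation buffer. Rate constants are normalized to DMSO controls.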
Active calls of the source: *; u = inconclusive; x = no result given; [ ] = another dose, or the depositor's remark. Sampled rows, rich in hits. Any-hit rate of the full collection: about 3.8%. Unless noted, calls follow the shape of the dose curve; as a rule, active = well fitted curve in the direction sought with a large enough effect; inconclusive = small, poorly fitted or top-dose-only effect, or another doubt; inactive = no such curve, though single readings can be large; an effect the other way counts as inactive or inconclusive.

SMILES	PLK1 PBD inh	KCNH2 3.1 inh	VDR inhibitor	CBFb-RUNX1 inh	MBNL1-CUG inh	KCNH2 WT inh
CCNc1cccc2c1C(=O)N(C)C2=O	23.8µM*	-6.8	-0.6%	10.3%	u	-7.5
C#CCOc1c(Cl)cc(/C=N/NC(N)=S)cc1OCC	-8.3%	0.8	-21.6%	-4.0%	-7.6%	-3.3
Cc1ccc(Cl)cc1N1CCN(C(=O)c2ccc3c(c2)N(Cc2ccc(F)cc2)CCS3)CC1	x	x	-3.0%	x	x	x
O=C(Nc1ccccc1Cl)N1CCC2(CC1)Oc1ccccc1C(=O)N2Cc1ccc(F)cc1	x	x	-1.0%	x	x	x
O=C(Nc1cccc(-c2cccc(Cl)c2)c1)C1CCN(CC2CCOC2)CC1 (centres undefined)	-5.2%	u	6.2%	x	-3.2%	-20.2
CCOC(=O)c1ccc(NC(=S)N(CCCN2CCCC(C)C2)Cc2cccs2)cc1 (centres undefined)	-11.8%	-80.5*	20.5%	-5.1%	-4.3%	-89.2*
CCc1ccc(N=C2NC(=O)/C(=C/c3cc(OC)c(OC)c(OC)c3)S2)cc1	-2.1%	-17.2	-3.2%	x	0.8%	13.2
O=C(Nc1ccc(S(=O)(=O)Nc2nccs2)cc1)c1cc(-c2ccccn2)nc2ccccc12	-26.3%	0.1	-6.6%	-21.6%	16.5%	-1.5
COc1ccc(CNCCC(c2ccc(F)cc2)c2ccc(OC(C)C)cc2)cc1OC (centres undefined)	0.7%	u	6.8%	-0.3%	-6.5%	-36.6
CC(/C=N/NC(=O)c1ccc(CN2c3cccc4cccc(c34)S2(=O)=O)cc1)c1ccccc1 (centres undefined)	u	-84.1*	-14.8%	2.2%	116.5%	0.7
CC1CN(C(=O)CCC(=O)NCc2ccc(F)cc2)c2cc(Cl)ccc2O1 (centres undefined)	x	x	2.9%	x	x	x
CC12CCC=CC1C(c1cccc(Br)c1)N(Cc1ccccc1)C2=O (centres undefined)	x	x	u	2.1%	x	x
CCc1ccccc1OCCCOc1ccc(OC)cc1	-6.8%	-99.2*	3.1%	-1.4%	-2.7%	-1.4
CN(C)/C=N/c1nc2nccc(-c3ccccc3)n2n1	26.7µM*	-7.8	-13.0%	0.0%	1.3%	3.5
O=C(O)CCC(=O)Nc1ccc(F)cc1	-10.2%	2.8	6.2%	4.9%	-7.1%	2.5
CCOC(=O)c1c(N2CCN(c3ccccc3)CC2)cc(C)nc1C	-12.3%	-97.5*	-14.2%	x	5.6%	-48.3
COc1ccccc1C(=O)Nc1ccnn1C1CCN(Cc2ccn[nH]2)CC1	-3.6%	x	0.8%	x	2.8%	6.4
Cc1ccc(-c2cc(C(=O)Nc3ccc(S(=O)(=O)Nc4onc(C)c4C)cc3)c3ccccc3n2)cc1	33.6µM*	-7.3	-5.6%	-28.1%	4.5%	-3.7
CCOC(=O)CSc1nnc2n(-c3ccccc3)c(=O)c3c4c(sc3n12)CC(C(C)(C)C)CC4 (centres undefined)	x	x	1.5%	x	x	x
Cn1c(COc2ccccc2)nnc1SCC(=O)Nc1nnc(C2CC2)s1	29.9µM*	14.7	-17.3%	x	x	-1.8
CCCNC(=O)c1ccc(N2CCC3(CC2)CC(c2ccccc2)=NO3)c(NC(=O)c2ccco2)c1	-4.2%	-47.1	6.5%	x	-1.8%	u
COc1ccc([C@]23Cc4ccccc4C(O2)C2=C(O3)C(=O)c3ccccc3C2=O)cc1	x	x	x	x	9.5%[11.5 µM]	x
CN(C)C(=O)c1ccc(NC(=O)c2cc(-n3cnnc3)ccc2Cl)cc1	16.8µM*	28.6	u	16.0%	x	1.0
CCOC(=O)CNC(=O)CSc1nc(-c2ccc(C)cc2)ns1	-25.6%	0.7	u	8.9%	8.1%	-13.2
O=C(Nc1ccnn1C1CCN(C/C=C/c2ccccc2)CC1)c1ccccc1Cl	3.7%	-106.9*	-12.2%	x	-6.4%	-107.4*
SMILES	PLK1 PBD inh	KCNH2 3.1 inh	VDR inhibitor	CBFb-RUNX1 inh	MBNL1-CUG inh	KCNH2 WT inh
O=C(C1CCC1)N1CCc2cc(S(=O)(=O)N3CCN(c4ccccc4)CC3)ccc21	x	x	4.5%	x	x	x
CCCn1ncc(CN2CCC(n3nccc3NC(=O)c3ccccc3Cl)CC2)c1C	-0.5%	u	7.9%	x	33.4%	-87.8*
CCOC(=O)c1scc(-c2ccc(C)cc2)c1S(=O)(=O)Nc1cc(Cl)ccc1OC	x	x	-0.2%	x	x	x
CCOc1ccc2noc3c2c1C(=O)c1ccccc1-3	5.3%	6.6	-0.5%	-20.8%	u	-2.1
Cc1ccccc1OCC(=O)Nc1ccc(NC(=O)c2ccco2)cc1	21.2µM*	17.7	-15.7%	-0.1%	-6.4%	3.1
O=C(O)C(c1ccccc1)N1C(=O)c2ccccc2C1=O (centres undefined)	-13.0%	13.1	3.9%	x	-6.5%	-13.3
COc1ccc(NC(=O)c2cc(-c3ccco3)nc3ccccc23)cc1S(=O)(=O)N1CCOCC1	21.2µM*	14.1	28.2µM*	u	12.9%	9.7
Cc1cccc(C(=O)NC(=S)Nc2ccc(S(=O)(=O)N3CCN(C)CC3)cc2)c1	21.2µM*	32.3	-5.0%	-5.3%	-13.2%	2.9
C=CCn1cc(CN2CCC(C(=O)Nc3cccc(-c4cccc(F)c4)c3)CC2)c(C)n1	-6.7%	-49.2	-11.9%	x	1.1%	-6.4
CCOc1ccccc1NC(=O)c1c(NCc2cccs2)sc2c1CCCCC2	x	x	12.8%	x	x	x
Cc1cc(/C=C(\C#N)C(=O)O)c(C)n1-c1ccc(Br)cc1	33.6µM*	5.6	-8.4%	-10.5%	7.4%	3.6
CCOC(=O)c1c(-c2ccc3ccccc3c2)csc1NC(=O)CCCC(=O)O	23.8µM*	-1.7	-24.0%	x	x	4.1
COc1cccc(-n2cc(C(=O)Nc3cc(OC)c(OC)c(OC)c3)c3ccccc3c2=O)c1	x	x	-2.1%	x	x	x
CCc1cc2c(SCC(=O)N3CC(=O)Nc4ccccc43)ncnc2s1	26.7µM*	8.3	u	-6.2%	4.8%	3.6
COc1ccc(-c2csc(NC3=NCCCCC3)n2)cc1	-2.3%	-5.0	3.8%	-19.7%	x	0.8
